Test results published in PubChem BioAssay (EPA / NIEHS).
Activity calls are given as the source filed them. Rule for the calls: active = hit-call score of the fitted dose curve at least 0.9, where 1 is the maximum; inactive = score below 0.9.

Legend:
Details in all cases: mRNA level, 48 h; actives raise or lower the signal
[1] = read-out: Potassium channel subfamily K member 1 (KCNK1), KCNK1 (gene 3775); assay: LTEA_HepaRG_KCNK1: Life Technologies and Expression Analysis (LTEA) Assay for Potassium channel subfamily K member 1 (KCNK1) using HepaRG (AID 2283511)
In short: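 KCNK1 transcript measured by TaqMan qRT-PCR against three housekeeping genes, after HepaRG cells were treated 48 h with eight half-log concentrations (top 100 uM, 0.5% DMSO). Curves fitted bidirectionally relative to vehicle.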

[2] = read-out: Keratin 19 (KRT19), KRT19 (gene 3880); assay: LTEA_HepaRG_KRT19: Life Technologies and Expression Analysis (LTEA) Assay for Keratin 19 (KRT19) using HepaRG (AID 2283512)
In short: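 Differentiated HepaRG cells in serum-free induction medium, exposed 48 h in duplicate to 8 half-log concentrations up to 100 uM in 0.5% DMSO. KRT19 mRNA by qRT-PCR, normalized to ACTB, GAPDH, POLR2A; bidirectional fit vs DMSO.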

[3] = read-out: JUN Transcription Factor, JUN (gene 3725); assay: LTEA_HepaRG_JUN: Life Technologies and Expression Analysis (LTEA) Assay for JUN Transcription Factor using HepaRG (AID 2283513)
In short: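 Gene-expression endpoint: JUN mRNA (qRT-PCR, normalized to three reference genes) in HepaRG cultures treated 48 h with chemicals, duplicate wells, 100 uM maximum with half-log dilutions; bidirectional fitting relative to 0.5% DMSO.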

[4] = read-out: Lipase C (LIPC), LIPC (gene 3990); assay: LTEA_HepaRG_LIPC: Life Technologies and Expression Analysis (LTEA) Assay for Lipase C (LIPC) using HepaRG (AID 2283514)
In short: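 LIPC expression was quantified by qRT-PCR against three housekeeping genes (ACTB, GAPDH, POLR2A). Differentiated human HepaRG cells received eight half-log doses (top 100 uM, 0.5% DMSO) in duplicate for 48 h; fitting bidirectional relative to DMSO.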

[5] = read-out: Lipoprotein lipase (LPL), LPL (gene 4023); assay: LTEA_HepaRG_LPL: Life Technologies and Expression Analysis (LTEA) Assay for Lipoprotein lipase (LPL) using HepaRG (AID 2283515)
In short: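 LPL transcript levels quantified by TaqMan qRT-PCR against three housekeeping genes after 48 h chemical treatment of HepaRG cells. Eight-point half-log series from 100 uM in 0.5% DMSO, tested in duplicate; bidirectional fitting versus vehicle.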

[6] = read-out: matrix metalloproteinase-10 (MMP10), MMP10 (gene 4319); assay: LTEA_HepaRG_MMP10: Life Technologies and Expression Analysis (LTEA) Assay for matrix metalloproteinase-10 (MMP10) using HepaRG (AID 2283517)
In short: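 Expression measured by TaqMan qRT-PCR with ACTB/GAPDH/POLR2A normalisation after 48 h chemical exposure of HepaRG cells. Eight half-log concentrations, top 100 uM, 0.5% DMSO vehicle, duplicates; gain or loss fitted against vehicle.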

MYC, MYC (gene 4609) = assay: LTEA_HepaRG_MYC: Life Technologies and Expression Analysis (LTEA) Assay for MYC using HepaRG (AID 2283518)
In short: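 Differentiated HepaRG cells exposed 48 h in serum-free induction medium to 8 concentrations (top 100 uM, half-log steps; 0.5% DMSO), duplicate. MYC mRNA measured by Fluidigm qRT-PCR, normalized to ACTB, GAPDH, POLR2A; bidirectional fit versus DMSO.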

[7] = read-out: Paternally Expressed 10 (PEG10), PEG10 (gene 23089); assay: LTEA_HepaRG_PEG10: Life Technologies and Expression Analysis (LTEA) Assay for Paternally Expressed 10 (PEG10) using HepaRG (AID 2283520);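 for AC50: PEG10 transcript by qRT-PCR normalised to ACTB GAPDH and POLR2A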
In short: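 After 48 h exposure of differentiated HepaRG cells (0.5% DMSO vehicle, eight concentrations up to 100 uM, duplicates), PEG10 mRNA was measured by TaqMan qRT-PCR. Values were normalised to endogenous control genes and analysed bidirectionally against vehicle.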

[8] = read-out: MicroRNA 122 (MIR122), gene 406906; assay: LTEA_HepaRG_MIR122: Life Technologies and Expression Analysis (LTEA) Assay for MicroRNA 122 (MIR122) using HepaRG (AID 2283516); note: the transcript read is the microRNA miR-122
In short: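 Changes in transcript abundance, up or down relative to 0.5% DMSO vehicle, were scored after 48 h chemical treatment of HepaRG cells (maximum 100 uM). Quantification used TaqMan qRT-PCR normalized to housekeeping genes.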

[9] = read-out: matrix metalloproteinase-3 (MMP3), MMP3 (gene 4314); assay: LTEA_HepaRG_MMP3: Life Technologies and Expression Analysis (LTEA) Assay for matrix metalloproteinase-3 (MMP3) using HepaRG (AID 2283519)
In short: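 Fluidigm-based TaqMan qRT-PCR, normalized to ACTB, GAPDH and POLR2A and fitted bidirectionally versus 0.5% DMSO, measured transcript levels. Treatment: duplicate 48 h exposures of HepaRG cells, ~100,000/well, to eight half-log concentrations topping at 100 uM.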

Measured: AC50

Cc1cccc2ccccc12
not listed: [8] | [9]
inactive: all other assays above

CN(C)c1ccc(C(=C2C=CC(=[N+](C)C)C=C2)c2ccc(N(C)C)cc2)cc1
active: [1] 5.1 µM | [2] 4.74 µM | [3] 89.2 µM | [4] 3.01 µM | [6] 8.54 µM | MYC, MYC (gene 4609) 12 µM | [7] 6.63 µM

Cc1ccc(C(C)C)cc1
not listed: [5] | [9]
inactive: all other assays above

Cc1c2ccccc2c(C)c2c1ccc1ccccc12
active: [2] 13.3 µM | [4] 30.6 µM | [5] 82.5 µM | [8] 66 µM | [6] 79.5 µM | MYC, MYC (gene 4609) 63.7 µM | [9] 11.8 µM | [7] 28.5 µM
inactive: [1] | [3]

CO[C@H]1/C=C/O[C@@]2(C)Oc3c(C)c(O)c4c(O)c(c(/C=N/N5CCN(C)CC5)c(O)c4c3C2=O)NC(=O)/C(C)=C\C=C\[C@H](C)[C@H](O)[C@@H](C)[C@@H](O)[C@@H](C)[C@H](OC(C)=O)[C@@H]1C
not listed: [5] | [7] | [9]
inactive: all other assays above

O=C(O)Cc1cc(I)c(Oc2ccc(O)c(I)c2)c(I)c1
inactive: [9]
active: [1] 64.3 µM | [2] 0.631 µM | [3] 80.7 µM | [4] 88.5 µM | [5] 65.7 µM | [6] 81 µM | MYC, MYC (gene 4609) 91.3 µM | [7] 0.558 µM

CC(C)(C)c1cc(/C=C2\SC(N)=NC2=O)cc(C(C)(C)C)c1O
inactive: [1] | [2] | [4] | [7]
active: [3] 66.6 µM | [6] 49.9 µM | MYC, MYC (gene 4609) 28.9 µM

O=C1CCC(C2CCCCC2)CC1
not listed: [5] | [9]
inactive: all other assays above

C[C@]12CC[C@@H]3c4ccc(O)cc4CC[C@H]3[C@@H]1CCC2=O
not listed: [4] | [9]
inactive: all other assays above

Clc1ccccc1C(c1ccccc1)(c1ccccc1)n1ccnc1
inactive: [1] | [9] | [7]
active: [2] 20.2 µM | [3] 66 µM | [4] 93.1 µM | [5] 89.8 µM | [8] 17.3 µM | [6] 25.2 µM | MYC, MYC (gene 4609) 20.5 µM

O=c1c(-c2ccc(O)cc2)coc2cc(O)cc(O)c12
inactive: all assays above

Cc1ncc(CO)c(CO)c1O
not listed: [5]
inactive: all other assays above

Cc1cc2c(cc1C(F)(F)F)N(C(=O)Nc1ccc(Oc3cccnc3C)nc1)CC2
active: [4] 46 µM | [5] 80.4 µM | [8] 46 µM | [6] 26.8 µM
not listed: [9]
inactive: all other assays above

COCC(C)OCC(C)OCC(C)O (stereo unspecified)
not listed: [5] | [8] | [9]
inactive: all other assays above

O=C(OCCCCCCOC(=O)c1ccccc1)c1ccccc1
not listed: [5] | [9]
inactive: all other assays above

CC[C@H](NC(=O)c1cc(F)ccc1NS(=O)(=O)c1cccc2cccnc12)c1ccccc1
active: [4] 20.1 µM | [7] 19.1 µM
inactive: [1] | [2] | [3] | [6] | MYC, MYC (gene 4609)

CC1(C)NC(=O)N(c2ccc([N+](=O)[O-])c(C(F)(F)F)c2)C1=O
active: [2] 67.8 µM | [4] 89.7 µM | [5] 76.2 µM | [8] 80.9 µM | MYC, MYC (gene 4609) 81.8 µM | [7] 15.7 µM
inactive: [1] | [3] | [6] | [9]

CC(C)(O)c1ccc(CNC(=O)c2cccnc2Oc2ccc3nonc3c2)cc1
not listed: [8]
inactive: all other assays above
